Most compounds without a hit are left out; they make up all but 1.3% or so of the library.
COUP-TFII inh: blocks human COUP-TFII nuclear receptor; 370,000 compounds, 0.7% hits; P24468; HEK293T NGFI-A luciferase reporter, luminescence; inhibition, % at 8.6 µM;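 active = inhibition above a per-plate cutoff, mean inhibition of test wells between control levels plus 3 SD, cut at about 38% in these data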;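 note: cells cotransfected with COUP-TFII expression vector driving the NGFI-A reporter; 0% = median of COUP-TF2 test wells and 100% = reporter-only cells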
SRC1 inh: human NCOA1 inhibition | inhibition, % at 3.6 µM | Q15788 | HEK293 GAL4-SRC1 luciferase reporter, luminescence | 360,000 compounds, 0.12% hits;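 active = inhibition above the campaign mean plus 3 SD, with each screening campaign given its own cutoff, cut at about 60% in these data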;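 note: 0% = DMSO treated cells and 100% = gossypol at 36 µM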
NCOA2 inhibitor: human SRC2 (NCOA2) inhibition | HEK293 GAL4-SRC2 luciferase reporter, luminescence | inhibition, % at 9 µM | 370,000 compounds, 0.17% hits | AID 651957;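 active = inhibition above the mean inhibition of all tested compounds plus 3 SD, set per campaign, cut at about 52% in these data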;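 note: 0% = DMSO treated cells and 100% = cells given Gossypol at 36 µM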
NR5A2 inv ag: inverse agonists of human LRH-1 (NR5A2). O00482. HEK293T StAR-luciferase reporter, LRH-1 transfected, 24 h. inhibition, % at 3.6 µM. 360,000 compounds, 0.13% hits. AID 602396;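 active = inhibition above the mean inhibition of all tested compounds plus 3 SD, cut at about 73% in these data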;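 note: 0% = DMSO wells and 100% = reporter-only cells lacking LRH-1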
SRC3 inh: inhibits human SRC3 coactivator | Q9Y6Q9 | HEK293 GAL4-SRC3 luciferase reporter, luminescence | inhibition, % at 3.6 µM | 360,000 compounds, 0.17% hits | AID 588352;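 active = inhibition above a per-campaign cutoff, the mean of all compounds plus 3 SD, cut at about 60% in these data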;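 note: 0% = DMSO-treated cells and 100% = gossypol-treated cells at 36 µM; higher means less SRC3-driven luciferase light from the GAL4 reporter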
Gli-Sufu antag: blocks Gli-Sufu signaling in a luciferase reporter. 340,000 compounds, 0.74% hits. inhibition, % at 5 µM. Sufu-KO-LIGHT fibroblasts, Gli luciferase reporter luminescence. AID 588413;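 active = inhibition above about 55%, limit read from the data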;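 note: 0% = DMSO-treated cells and 100% = wells with medium but no cells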
Active calls of the source: *; . = not tested or not shown.

SMILES | COUP-TFII inh | SRC1 inh | NCOA2 inhibitor | NR5A2 inv ag | SRC3 inh | Gli-Sufu antag
CCCCCCCCN1C(=O)[C@@H](CC(=O)NCCCN2CCCC2=O)C[C@@]2(C(=O)OC)C1=C[C@H](C(C)C)O[C@@H]2C1CC1 | 10 | . | 16 | . | . | .
COC(=O)c1sc(NC(=O)c2cc3c(s2)CCCC3)nc1C | -25 | -128 | -40 | -171 | -83 | -100
CC(C)(C)c1ccc(S(=O)(=O)N2CCCC(C(=O)NCCN3CCC(Cc4ccccc4)CC3)C2)cc1 (stereo unspecified) | 6 | . | 23 | . | . | .
CCC(=O)N1c2ccc(S(=O)(=O)N3CCN(c4ccc([N+](=O)[O-])cc4)CC3)cc2CC1C (stereo unspecified) | 9 | 12 | 8 | 12 | 14 | 58*
CCCC1CCC2(CCC(=O)N2CCC#N)CC1 (stereo unspecified) | -4 | . | -39 | . | . | .
COc1cc(OC)cc(C(=O)NCC(=O)N2CCN(c3ccc(O)cc3)CC2)c1 | 1 | 10 | -5 | 0 | 1 | 58*
CCc1ccc(S(=O)(=O)/N=C2/C=C(Sc3ncn[nH]3)C(=O)c3ccccc32)cc1 | . | 83* | . | 95* | 88* | 1
C/C(CC(=O)NC1C2CC3CC(C2)CC1C3)=N\NC(=O)Cc1cccs1 (stereo unspecified) | -11 | -24 | 98* | -10 | -9 | -1
CN(C)S(=O)(=O)c1cccc(NC(=O)C(c2ccccc2)c2ccccc2)c1 | 0 | 6 | -15 | -3 | -8 | -14
Cc1ccnc(NC(=O)CCCOc2cc(=O)n(C)c3ccccc23)c1 | -21 | -4 | -13 | 74* | 40 | -119
CCN(CC)c1ccc2cc(NC(=O)CCC(=O)O)c(=O)oc2c1 | 83* | 61 | 85* | 64 | 57 | 43
O=C(O)C1CC=CCC1C(=O)Nc1ccc2c(c1)OCCO2 (stereo unspecified) | 25 | 40 | 56* | 55 | 55 | 9
O=C(OCCN1CCN(C2CN(Cc3cn(Cc4cccc(F)c4)nn3)S(=O)(=O)C2)CC1)c1cc2ccccc2o1 (stereo unspecified) | -5 | . | -12 | . | . | .
Cc1cc(C(=O)N2CCN(c3ccccc3)CC2)no1 | . | 7 | . | 18 | 5 | 21
CC(C)C(=O)NC(c1ccc(Cl)cc1Cl)c1ccc2cccnc2c1O (stereo unspecified) | -33 | 33 | 10 | 83* | 23 | 28
Cc1[nH]c(=O)[nH]c(=O)c1CSc1nnc([C@@H](NC(=O)OC(C)(C)C)C(C)C)o1 | 9 | 7 | -17 | -1 | 1 | 7
O=C(CCCN1C(=O)/C(=C/c2ccccc2Cl)SC1=S)NNC(=O)c1ccncc1 | 37 | 32 | 58* | 18 | 36 | 6
Cc1ccc(/C=N/Nc2ccnc3cc(Cl)ccc23)c(C)c1 | 6 | 19 | 21 | 10 | 14 | 60*
COC(=O)C1CCCN(C(=O)C2CCN(S(=O)(=O)c3ccc([N+](=O)[O-])cc3)CC2)C1 (stereo unspecified) | 13 | . | 0 | . | . | .
Oc1ccc(C2C=C(c3ccc(F)cc3)Nc3ncnn32)cc1 (stereo unspecified) | 0 | 66* | 20 | 0 | 11 | 2
O=C(c1ccc(S(=O)(=O)NCc2ccco2)cc1)N1CCN(Cc2ccccc2)CC1 | -9 | 7 | -7 | -2 | 18 | -10
COc1ccc2[nH]c(=O)c(CN(C(=O)c3cccnc3)c3cccc(C)c3)cc2c1 | 12 | -6 | 6 | 9 | 21 | 9
CC1=CC(C)(C)Nc2ccc(OC(=O)c3ccco3)cc21 | 13 | 10 | 55* | 21 | -2 | 9
O=C(NCCc1ccccc1)C(c1cccs1)N(C(=O)CCl)c1ccc(Cl)cc1 (stereo unspecified) | 0 | 12 | 43 | -6 | 45 | 95*
O=C(N/N=C/c1ccc([N+](=O)[O-])o1)C1CCCC1 | 0 | -85 | -22 | 3 | 4 | 21
SMILES | COUP-TFII inh | SRC1 inh | NCOA2 inhibitor | NR5A2 inv ag | SRC3 inh | Gli-Sufu antag
Cc1ccc2nc(C(F)(F)F)c(C#N)c(N)c2c1 | 34 | 38 | 54* | 25 | 36 | -8
Cn1nccc1C(=O)N/N=C/c1c(O)ccc2ccccc12 | -46 | 68* | -3 | 90* | 73* | 85*
COc1ccc(-c2cc(-c3nnc(SCc4cccc5ccccc45)n3N)[nH]n2)cc1 | 6 | . | 11 | . | . | .
COc1ccc2nc(NN=C(C)c3ccccn3)cc(C)c2c1 | -15 | -6 | -13 | 8 | -18 | 79*
COC(=O)[C@]12C[C@H](CC(=O)N3CCN(C(=O)c4ccco4)CC3)C(=O)N(CCc3ccc(OC)c(OC)c3)C1=C[C@H](COCc1ccccc1)O[C@@H]2C | 8 | . | -1 | . | . | .
Oc1ccc(N=Nc2ccc3c(c2)OCCO3)c2cccnc12 | 34 | 37 | 52* | 4 | 59 | .
N#Cc1ccc(/C=C2\CC3(OC(=O)c4ccccc4)CCCN2C3)cc1 (stereo unspecified) | -35 | . | -9 | . | . | .
CCC(C)N(CC(=O)Nc1cccc(C)c1C)C(=O)CCl (stereo unspecified) | . | 62* | . | 42 | 62* | 18
O=C(Nc1nc(-c2cc(F)ccc2F)cs1)C1=NN(c2ccccc2)C(=O)CC1 | -1 | -9 | -15 | 0 | 0 | 6
C=CCCC1CN(Cc2ccc(OC)cc2)S(=O)(=O)c2c(Oc3ccc(OC)cc3)cccc2O1 (stereo unspecified) | -4 | . | -19 | . | . | .
CC(COc1ccc(S(C)(=O)=O)cc1)CN1CCC(C(O)(c2ccccc2)c2ccccc2)CC1 (stereo unspecified) | -2 | . | -23 | . | . | .
COCCN(C(=O)CCC(=O)Nc1nccs1)C(C(=O)NC(C)(C)C)c1ccc(F)cc1 (stereo unspecified) | 5 | 15 | -10 | -2 | 1 | 0
Cc1ccc(S(=O)(=O)n2ccc3c(OCCOCCSCC(NC(=O)OC(C)(C)C)C(=O)O)cccc32)cc1 (stereo unspecified) | 28 | -1 | 21 | -4 | 9 | 6
CCOC(=O)N1CCN(C(=S)NC)CC1 | 4 | 6 | 13 | 14 | 10 | 3
Cc1ccc(C(=O)N/N=C/c2c(O)ccc3ccccc23)cn1 | -10 | 68* | 48 | 87* | 74* | 35
CCc1ccc(C2=NNC(=Nc3cccc(S(=O)(=O)N(C)C)c3)SC2)cc1 | 41* | 11 | 24 | 22 | 14 | 26
COc1ccc(C(=O)c2c(C(F)(F)F)oc3c2C(=O)c2ccccc2C3=O)cc1OC | 43* | 9 | 13 | 2 | 32 | 22
CC(C)(C)c1nnc(N/N=C/c2cc(Br)ccc2O)n(N)c1=O | 5 | 67* | 32 | 2 | 76* | 55
O=C(Nc1cccc(C(=O)NC2CC2)c1)c1ccc(Cl)c(S(=O)(=O)N2CCOCC2)c1 | 11 | -5 | -5 | 12 | -6 | -6
CN1c2ccccc2N(C)C1(C)c1ccccc1 | 5 | -11 | -25 | 13 | -5 | 61*
CCC(=O)NC(c1cc(Cl)c2cccnc2c1O)C(C)C (stereo unspecified) | 8 | 12 | 21 | 21 | 16 | 6
C=C(NC(=O)C(=C)NC(=O)c1csc(C2=NC3c4csc(n4)C4NC(=O)c5csc(n5)C(C(C)(O)C(C)O)NC(=O)C5CSC(=N5)/C(=C/C)NC(=O)C(C(C)O)NC(=O)c5csc(n5)C3(CC2)NC(=O)C(C)NC(=O)C(=C)NC(=O)C(=C)NC(=O)C(C(C)C)NC2C=Cc3c(C(C)O)cc(nc3C2O)C(=O)OC4C)n1)C(N)=O (stereo unspecified) | 42* | -90 | 12 | -29 | -44 | 66*
O=C(N/N=C/c1cc2c3c(c1O)CCCN3CCC2)c1ccccc1O | -28 | 66* | 7 | 63 | 68* | 17

Screening data from PubChem.
